From the supplement of paper PMC10849652
The full data set covers some 8,800 targets. This sample favours those with a hit. About 0.5% of all pairs of compound and target were hits.

Key:
Assay in all cases: log2 fold change, soluble protein after heating vs DMSO (PISA); higher = thermal stabilisation; K562 lysate, 10 uM; active = over 0.2 and 3.5 SD of the protein, either way, in both replicates (recomputed)
[1] = compound: C1=CC=C(C=C1)[C@H](COC2=CC3=C(C=C2)NC(=O)N3)NC(=O)C4=CC=CN(C4=O)CC5=CC(=C(C=C5)F)F
Procedure, shortened: (§1)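 A 30 min treatment with 10 μM compound was applied to crude K562 extract at 1 mg/mL protein in PBS pH 7.4 with 1 mM MgCl2. Heating for 3 min spanned 48°C-58°C, after which aliquots were pooled, adjusted to 0.5% NP-40 at 4°C and spun at 21,000xg for 90 min. TMTpro 16plex LC-MS/MS of the supernatant, with channel sums equalised, gave values recorded as log-two fold change in thermal stability against solvent controls, from duplicates.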

[2] = compound: CC1=C(SC2=C1C(=N[C@H](C3=NN=C(N32)C)CC(=O)N)C4=CC=C(C=C4)Cl)C
Procedure, shortened: as §1

[3] = compound: CC1=C2C(=CC=C1)N=C(N(C2=O)C3=CC=CC=C3C)CN4C=NC5=C(N=CN=C54)N
Procedure, shortened: as §1

[4] = compound: Cc1sc2c(c1C)C(c1ccc(Cl)cc1)=N[C@@H](CC(=O)OC(C)(C)C)c1nnc(C)n1-2
Procedure, shortened: as §1

[5] = compound: c1ccc([C@@H]2C[C@H]2NC2CCNCC2)cc1
Procedure, shortened: as §1

IRAK-1-4 Inhibitor I = compound: C1COCCN1CCN2C3=CC=CC=C3N=C2NC(=O)C4=CC(=CC=C4)[N+](=O)[O-] [IRAK-1-4 Inhibitor I]
Procedure, shortened: as §1

Measured: log2 fold change

CDK16 isoform 2 (UniProt Q00536)
Sequence of UniProt Q00536 (Q00536 whole entry, looked up): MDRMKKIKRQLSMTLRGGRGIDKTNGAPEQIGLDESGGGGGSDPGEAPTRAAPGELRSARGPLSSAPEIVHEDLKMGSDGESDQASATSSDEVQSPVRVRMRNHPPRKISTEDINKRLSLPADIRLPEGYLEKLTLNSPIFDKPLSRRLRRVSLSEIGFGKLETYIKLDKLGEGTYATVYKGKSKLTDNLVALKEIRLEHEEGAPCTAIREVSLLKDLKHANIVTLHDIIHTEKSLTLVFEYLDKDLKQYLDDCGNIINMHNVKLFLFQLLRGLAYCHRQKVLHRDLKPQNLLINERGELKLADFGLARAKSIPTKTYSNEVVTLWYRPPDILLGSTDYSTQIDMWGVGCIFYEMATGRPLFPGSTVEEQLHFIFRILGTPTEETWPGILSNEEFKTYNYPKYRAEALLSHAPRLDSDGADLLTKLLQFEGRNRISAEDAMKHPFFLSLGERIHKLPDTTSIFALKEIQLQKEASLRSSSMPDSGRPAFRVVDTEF
inactive: [1] -0.02 | [2] -0.059 | [3] -0.11 | [4] -0.011 | [5] -0.049

CENPQ (UniProt Q7L2Z9)
inactive: [1] -0.02 | [2] -0.02 | [3] 0.038 | [4] 0.021 | [5] -0.013

CEP295 isoform 3 (UniProt Q9C0D2)
inactive: [1] -0.154 | [2] 0.045 | [5] 0.024

ATXN2 (UniProt F8WB06)
inactive: [4] -0.014

CDK11A (UniProt Q9UQ88)
inactive: [1] -0.046 | [2] 0.025 | [4] 0.091 | [5] 0

BTRC (UniProt Q9Y297)
inactive: [1] 0.024 | [2] -0.042 | [3] -0.003 | [5] -0.048

CASP7 isoform 3 (UniProt P55210)
Sequence of UniProt P55210 (P55210 whole entry, looked up): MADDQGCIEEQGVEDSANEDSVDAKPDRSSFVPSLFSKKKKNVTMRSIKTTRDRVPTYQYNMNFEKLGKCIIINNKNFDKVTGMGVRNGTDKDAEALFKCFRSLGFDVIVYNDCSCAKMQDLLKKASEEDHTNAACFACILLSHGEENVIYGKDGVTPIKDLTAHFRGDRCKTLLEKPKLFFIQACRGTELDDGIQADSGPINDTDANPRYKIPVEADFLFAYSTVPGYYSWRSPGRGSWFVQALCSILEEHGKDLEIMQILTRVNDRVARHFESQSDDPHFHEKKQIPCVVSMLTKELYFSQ
inactive: [1] 0.035 | [2] -0.02 | [4] -0.105

CHD9 (UniProt Q3L8U1)
Sequence of UniProt Q3L8U1 (Q3L8U1 whole entry, looked up): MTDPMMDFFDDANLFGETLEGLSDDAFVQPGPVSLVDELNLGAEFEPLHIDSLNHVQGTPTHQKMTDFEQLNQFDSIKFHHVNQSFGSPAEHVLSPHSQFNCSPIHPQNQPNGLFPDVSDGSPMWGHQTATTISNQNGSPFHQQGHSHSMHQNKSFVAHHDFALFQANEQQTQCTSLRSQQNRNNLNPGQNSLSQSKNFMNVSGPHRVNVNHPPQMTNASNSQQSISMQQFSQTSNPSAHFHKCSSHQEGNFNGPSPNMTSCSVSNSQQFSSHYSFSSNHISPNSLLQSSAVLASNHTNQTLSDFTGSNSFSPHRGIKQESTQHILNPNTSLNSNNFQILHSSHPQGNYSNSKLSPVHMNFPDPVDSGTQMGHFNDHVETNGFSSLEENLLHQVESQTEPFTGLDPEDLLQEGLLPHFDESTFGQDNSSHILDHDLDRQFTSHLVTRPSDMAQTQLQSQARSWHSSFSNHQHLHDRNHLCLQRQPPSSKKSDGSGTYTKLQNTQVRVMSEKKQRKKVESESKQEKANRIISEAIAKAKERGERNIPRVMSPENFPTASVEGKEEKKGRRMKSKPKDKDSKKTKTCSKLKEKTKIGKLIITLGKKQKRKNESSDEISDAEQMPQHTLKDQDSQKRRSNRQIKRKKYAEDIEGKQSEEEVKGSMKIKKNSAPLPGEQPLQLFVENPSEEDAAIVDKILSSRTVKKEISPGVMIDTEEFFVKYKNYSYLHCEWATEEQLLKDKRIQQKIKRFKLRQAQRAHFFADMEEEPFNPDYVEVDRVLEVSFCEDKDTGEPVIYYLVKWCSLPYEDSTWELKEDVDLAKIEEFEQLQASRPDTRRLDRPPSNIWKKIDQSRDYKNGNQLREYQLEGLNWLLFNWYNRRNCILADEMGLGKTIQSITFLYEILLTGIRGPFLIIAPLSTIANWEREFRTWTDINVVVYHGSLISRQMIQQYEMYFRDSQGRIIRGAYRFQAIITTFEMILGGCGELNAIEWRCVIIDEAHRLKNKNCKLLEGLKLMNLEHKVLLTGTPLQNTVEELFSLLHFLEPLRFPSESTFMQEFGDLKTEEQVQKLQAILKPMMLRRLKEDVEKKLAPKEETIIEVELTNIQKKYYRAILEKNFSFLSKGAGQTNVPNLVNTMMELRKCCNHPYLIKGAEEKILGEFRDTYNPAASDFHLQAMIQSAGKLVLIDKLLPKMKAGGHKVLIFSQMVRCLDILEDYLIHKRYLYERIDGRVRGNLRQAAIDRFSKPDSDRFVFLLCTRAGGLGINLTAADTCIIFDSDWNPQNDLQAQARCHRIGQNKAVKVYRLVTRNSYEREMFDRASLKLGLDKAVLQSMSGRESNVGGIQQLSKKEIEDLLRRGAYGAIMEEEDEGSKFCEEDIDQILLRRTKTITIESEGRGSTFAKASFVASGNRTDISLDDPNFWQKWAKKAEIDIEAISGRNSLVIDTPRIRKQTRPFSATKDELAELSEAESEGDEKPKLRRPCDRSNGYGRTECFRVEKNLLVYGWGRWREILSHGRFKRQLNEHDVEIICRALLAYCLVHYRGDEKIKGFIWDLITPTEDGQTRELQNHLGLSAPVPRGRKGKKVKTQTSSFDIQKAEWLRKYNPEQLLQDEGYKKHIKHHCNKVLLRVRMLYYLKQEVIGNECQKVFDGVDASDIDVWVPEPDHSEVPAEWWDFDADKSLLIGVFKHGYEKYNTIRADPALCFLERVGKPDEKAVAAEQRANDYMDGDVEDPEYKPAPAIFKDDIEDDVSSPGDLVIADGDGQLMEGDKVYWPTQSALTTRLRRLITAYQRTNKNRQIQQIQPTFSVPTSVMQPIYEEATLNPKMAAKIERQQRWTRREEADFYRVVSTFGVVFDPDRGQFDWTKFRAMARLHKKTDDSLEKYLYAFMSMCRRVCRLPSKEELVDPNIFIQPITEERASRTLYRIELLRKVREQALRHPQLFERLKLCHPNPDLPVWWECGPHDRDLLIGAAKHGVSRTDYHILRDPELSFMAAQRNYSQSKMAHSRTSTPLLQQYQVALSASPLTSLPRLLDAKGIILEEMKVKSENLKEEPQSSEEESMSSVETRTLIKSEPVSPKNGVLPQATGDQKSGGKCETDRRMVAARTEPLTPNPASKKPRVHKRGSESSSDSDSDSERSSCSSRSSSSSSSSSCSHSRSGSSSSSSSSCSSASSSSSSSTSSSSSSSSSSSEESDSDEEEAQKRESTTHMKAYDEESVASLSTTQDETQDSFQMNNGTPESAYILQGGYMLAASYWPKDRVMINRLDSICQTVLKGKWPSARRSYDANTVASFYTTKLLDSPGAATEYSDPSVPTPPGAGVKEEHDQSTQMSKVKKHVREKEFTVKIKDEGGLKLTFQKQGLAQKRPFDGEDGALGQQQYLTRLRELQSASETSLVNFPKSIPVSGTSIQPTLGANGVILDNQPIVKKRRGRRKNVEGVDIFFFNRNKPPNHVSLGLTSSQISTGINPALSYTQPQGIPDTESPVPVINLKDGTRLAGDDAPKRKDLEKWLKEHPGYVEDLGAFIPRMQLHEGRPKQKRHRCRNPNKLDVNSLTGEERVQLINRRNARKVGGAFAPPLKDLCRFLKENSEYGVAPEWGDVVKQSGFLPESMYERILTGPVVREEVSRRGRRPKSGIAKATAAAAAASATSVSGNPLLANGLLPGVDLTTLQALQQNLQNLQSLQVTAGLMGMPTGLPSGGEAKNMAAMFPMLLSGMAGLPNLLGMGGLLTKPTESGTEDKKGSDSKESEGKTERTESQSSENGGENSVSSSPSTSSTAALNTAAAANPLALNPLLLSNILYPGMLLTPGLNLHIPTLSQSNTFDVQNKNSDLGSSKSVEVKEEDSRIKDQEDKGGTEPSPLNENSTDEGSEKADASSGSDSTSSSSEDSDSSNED
inactive: [3] -0.074 | [4] 0.236 | [5] 0.232

CDKL5 (UniProt O76039)
inactive: [3] 0.043 | [4] -0.139 | [5] -0.132

ATE1 (UniProt O95260)
inactive: [1] 0 | [2] 0.07 | [5] -0.125

C6orf120 (UniProt Q7Z4R8)
inactive: [1] -0.101 | [2] -0.015 | [4] -0.131 | [5] 0.137

CACUL1 (UniProt Q86Y37)
inactive: [3] -0.046 | [4] 0.088 | [5] 0.111

CHD4, A0A2R8Y521
inactive: [4] -0.136

C15orf39 (UniProt Q6ZRI6)
inactive: [1] -0.095 | [2] 0.049 | [4] 0.032 | [5] 0.161

C8orf88 (UniProt P0DMB2)
Sequence of UniProt P0DMB2 (P0DMB2 whole entry, looked up): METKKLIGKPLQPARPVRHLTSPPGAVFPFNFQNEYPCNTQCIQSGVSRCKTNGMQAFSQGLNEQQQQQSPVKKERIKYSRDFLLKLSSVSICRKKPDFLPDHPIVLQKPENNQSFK
inactive: [1] 0.033 | [2] 0.051 | [4] 0.051 | [5] -0.002

CEBPZOS (UniProt A8MTT3)
Sequence of UniProt A8MTT3 (A8MTT3 whole entry, looked up): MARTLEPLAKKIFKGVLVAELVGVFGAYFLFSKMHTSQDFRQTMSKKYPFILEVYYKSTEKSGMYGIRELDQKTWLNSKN
inactive: [3] -0.03 | [4] -0.006 | [5] 0.018

CAPNS1 (UniProt K7ES78)
inactive: [3] -0.094 | [4] -0.216

CCND3 (UniProt P30281)
Sequence of UniProt P30281 (P30281 whole entry, looked up): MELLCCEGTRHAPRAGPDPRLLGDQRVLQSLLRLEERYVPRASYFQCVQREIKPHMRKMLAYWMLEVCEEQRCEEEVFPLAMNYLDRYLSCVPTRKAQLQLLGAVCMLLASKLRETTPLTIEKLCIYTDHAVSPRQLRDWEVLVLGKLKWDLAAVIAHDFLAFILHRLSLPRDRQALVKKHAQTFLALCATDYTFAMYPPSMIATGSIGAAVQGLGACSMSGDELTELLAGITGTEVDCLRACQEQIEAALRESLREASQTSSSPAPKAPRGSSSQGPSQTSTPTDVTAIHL
inactive: [1] 0.043 | [2] 0.051 | [4] 0.036 | [5] -0.023

C9orf72 (UniProt Q96LT7)
inactive: [1] -0.012 | [2] 0.049 | [4] -0.028 | [5] 0.002

BBS7 (UniProt Q8IWZ6)
inactive: [3] 0.035 | [4] -0.358 | [5] 0.181

ATG4D (UniProt Q86TL0)
inactive: [1] -0.011 | [2] 0.057 | [4] 0.041

BUD13 (UniProt Q9BRD0)
inactive: [1] -0.037 | [2] 0.068 | [4] -0.162 | [5] 0.029

ATF7IP2 (UniProt Q5U623)
inactive: [1] 0.162 | [2] 0.01 | [3] 0.101 | [5] 0.017

CANX (UniProt D6RHJ3)
inactive: [3] 0.072

CARHSP1 (UniProt H3BNU9)
inactive: [1] -0.034 | [2] -0.224 | [5] 0.094

ATPSCKMT (UniProt Q6P4H8)
inactive: [1] 0.111 | [2] -0.006 | [4] 0.023

BICRA (UniProt Q9NZM4)
inactive: [1] -0.077 | [2] 0.208 | [4] -0.122 | [5] -0.142

BCORL1 isoform 3 (UniProt Q5H9F3)
inactive: IRAK-1-4 Inhibitor I -0.141 | [3] 0.029 | [4] 0 | [5] -0.382

BNIP3 (UniProt Q12983)
inactive: [1] 0.034 | [2] -0.053 | [4] -0.023 | [5] -0.074

C1orf131 isoform 5 (UniProt Q8NDD1)
inactive: [3] 0.096 | [4] -0.009 | [5] -0.108

C3AR1 (UniProt Q16581)
Sequence of UniProt Q16581 (Q16581 whole entry, looked up): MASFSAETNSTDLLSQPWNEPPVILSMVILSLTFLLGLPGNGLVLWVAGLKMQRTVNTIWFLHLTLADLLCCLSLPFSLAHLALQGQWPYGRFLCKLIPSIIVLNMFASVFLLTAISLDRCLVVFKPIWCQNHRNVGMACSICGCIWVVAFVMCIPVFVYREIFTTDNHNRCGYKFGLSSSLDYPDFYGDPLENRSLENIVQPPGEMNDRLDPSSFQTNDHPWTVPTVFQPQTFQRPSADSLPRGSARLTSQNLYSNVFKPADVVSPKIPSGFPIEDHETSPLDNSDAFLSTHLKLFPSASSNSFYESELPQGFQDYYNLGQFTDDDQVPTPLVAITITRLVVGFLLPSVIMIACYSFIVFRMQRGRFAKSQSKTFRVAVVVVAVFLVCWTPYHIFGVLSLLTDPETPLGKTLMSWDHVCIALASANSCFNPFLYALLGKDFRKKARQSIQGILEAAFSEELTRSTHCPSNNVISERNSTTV
inactive: [1] 0.121 | [2] 0.024 | [5] -0.083

B3GALT6 (UniProt Q96L58)
inactive: [1] 0.055 | [2] 0.041 | [4] 0.269

CD80 (UniProt P33681)
Sequence of UniProt P33681 (P33681 whole entry, looked up): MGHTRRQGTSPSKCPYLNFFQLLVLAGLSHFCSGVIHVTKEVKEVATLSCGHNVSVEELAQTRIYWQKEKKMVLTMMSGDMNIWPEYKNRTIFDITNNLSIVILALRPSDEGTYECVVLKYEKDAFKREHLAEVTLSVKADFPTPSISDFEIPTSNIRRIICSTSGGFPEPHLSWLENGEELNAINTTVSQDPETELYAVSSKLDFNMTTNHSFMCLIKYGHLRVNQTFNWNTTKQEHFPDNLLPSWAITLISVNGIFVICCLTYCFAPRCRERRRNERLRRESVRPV
inactive: [3] 0.032 | [4] 0.018 | [5] 0.048
